Our source for the outcome and Potency values is PubChem BioAssay (Tox21).

A number with no mark means an inactive call. Results filed as inconclusive are left out. Calls of active or inactive are those of the source. Unless noted, calls follow the shape of the dose curve; as a rule, active = well fitted curve in the direction sought with a large enough effect in the repeat runs; inconclusive = weak or mixed curves; inactive = no such curve, though single readings can be large; an effect the other way counts as inactive or inconclusive.

Experiment [1] in a line: qHTS assay to test for compound auto fluorescence at 590 nm (red) in HepG2 cells (AID 720674). Put shortly:
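Compound auto-fluorescence is scored relative to Rose Bengal sodium, measured at 540/590 nm in live HepG2 cultures after 1 hr compound contact (37 C, 5% CO2).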
On the technique in general: In qHTS, concentration-response curves come from the screen itself.

Experiment [2] in a line: qHTS assay to test for compound auto fluorescence at 535 nm (green) in HepG2 cells (AID 720675).
Experiment [3] is described as follows: qHTS assay to test for compound auto fluorescence at 460 nm (blue) in HEK293 cells (AID 720678). Put shortly:
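Auto fluorescence in the blue band was quantified as triamterene equivalency. HEK293 cells were seeded at 2,000/well, dosed after a 4-5 hr attachment, and kept overnight at 37C before the 405/460 nm reading.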

A short description of experiment [4]: qHTS assay to test for compound auto fluorescence at 460 nm (blue) in HEK293 cell free culture (AID 720681). Put shortly:
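Test compounds were pinned into cell-free culture medium (DMEM with 10% FBS) and fluorescence was read directly at Ex/Em 405/460 nm. Signals were expressed as fluorescence equivalents of triamterene, with DMSO vehicle as control.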

Experiment [5] can be described thus: qHTS assay to test for compound auto fluorescence at 535 nm (green) in HEK293 cell free culture (AID 720682). Put shortly: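 DMEM + 10% FBS, cell-free; cpd or DMSO pinned in; Ex485/Em535 read; output as fluorescein-equivalent signal.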
Experiment [6] is described as follows: qHTS assay to test for compound auto fluorescence at 590 nm (red) in HEK293 cell free culture (AID 720683). Put shortly:
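Tox21 10K library compounds were pinned into cell-free DMEM with 10% FBS and fluorescence was read at excitation 540 nm. Activity is expressed as Rose Bengal sodium equivalency.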

The nature of experiment [7]: qHTS assay to test for compound auto fluorescence at 590 nm (red) in HepG2 cell free culture (AID 720684). Put shortly:
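Red fluorescence (540 nm excitation, 590 nm emission) was measured after compound transfer into cell-free MEM supplemented with 10% FBS. Values are equivalencies against Rose Bengal sodium.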

A short description of experiment [8]: qHTS assay to test for compound auto fluorescence at 460 nm (blue) in HepG2 cell free culture (AID 720685). Put shortly:
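Compound (23 nL) or DMSO pinned into cell-free MEM with 10% FBS; blue fluorescence read at 405/460 nm excitation/emission, expressed as auto-fluorescence equivalency to triamterene.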

A short description of experiment [9]: qHTS assay to test for compound auto fluorescence at 535 nm (green) in HepG2 cell free culture (AID 720686).
A short description of experiment [10]: qHTS assay to test for compound auto fluorescence at 460 nm (blue) in HepG2 cells (AID 720687). Put shortly:
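Cells (2,000/well in MEM with 10% FBS) attached overnight at 37 C, then were exposed to compound or DMSO for 1 hr at 37 C, 5% CO2. Fluorescence read at Ex/Em 405/460 nm, expressed as triamterene-equivalent signal.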

Experiment [11] in a line: qHTS assay to identify small molecule antagonists of the thyroid receptor (TR) signaling pathway (AID 743065). Also: series mostly up to about 70 µM; nearly all actives have a fitted effect of over 55% in size. Put shortly: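 GH3.TRE-Luc rat pituitary cells carrying two TR response elements driving luciferase were plated for 4 h, given compound plus 1 nM T3 (final), and incubated 23.5 h at 37 C. ONE-Glo luminescence measured reporter inhibition; CellTiter-Fluor fluorescence tracked cytotoxicity.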

Experiment [12] relates to thyroid hormone receptor (rat, GH3 cells). As to the kind of experiment: qHTS assay to identify small molecule agonists of the thyroid receptor (TR) signaling pathway (AID 743066; calls by dose curve).
A further experiment has as its target Aromatase (Homo sapiens) (UniProt P11511). As to the kind of experiment: qHTS assay to identify aromatase inhibitors (AID 743083). Also: series mostly up to about 70 µM; nearly all actives have a fitted effect of over 55% in size.
The nature of experiment [13]: qHTS RealTime-Glo MT Cell Viability Assay in HEK293 cells - 0 hour (AID 1224880). Also: top concentration of the series differs between compounds; nearly all actives have a fitted effect of over 45% in size. Put shortly: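 Viable HEK293 cells reduce a cell-permeant prosubstrate; the product diffuses out and is consumed by NanoLuc in the medium to give light. Compounds went in after a 5 h incubation and plates were read over the treatment course.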
Experiment [14] is described as follows: qHTS assay to identify small molecule HDAC inhibitors (AID 1259364).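 Also: wild-type HCT-116 cells with endogenous class I/II HDAC activity; top concentration of the series differs between compounds; nearly all actives have a fitted effect of over 45% in size.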 Put shortly:
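Read-out: luminescence of HDAC-Glo I/II reagent, 30 min RT, reflecting class I/II deacetylase activity in whole HCT-116 cells pre-exposed 2 h to DMSO-dissolved compounds.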

The nature of experiment [15]: qHTS assay to identify small molecule antagonists of the progesterone receptor (PR) signaling pathway - cell viability counter screen (AID 1346798). Also: series mostly up to about 92 µM; nearly all actives have a fitted effect of over 50% in size. Put shortly:
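CellTiter-Glo luminescence; PR-UAS-bla HEK293T, 3,000 cells/well; compound + R5020, 16 hr, 37C/5% CO2; 30 min RT before read.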

The nature of experiment [16]: qHTS assay to test for compound auto fluorescence at 590 nm (red) in HEK293 cells (AID 720679). Put shortly: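 Autofluorescence equivalency to Rose Bengal sodium, 540/590nm, in HEK293 cells exposed overnight to 23 nL compound per well.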
A short description of experiment [17]: qHTS assay to test for compound auto fluorescence at 535 nm (green) in HEK293 cells (AID 720680).
Experiment [18] has as its target Luciferin 4-monooxygenase (Photinus pyralis) (UniProt P08659). The experiment in a line: qHTS assay to identify small molecule inhibitors of firefly luciferase (AID 1224835). Also: series mostly up to about 120 µM; nearly all actives have a fitted effect of over 25% in size. Put shortly: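 Quantitative HTS format; KM concentrations of both substrates. Purified P. pyralis FLuc activity quantified from luminescence images.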
Experiment [19] in a line: qHTS assay to identify small molecule agonists of the estrogen related receptor (ERR) signaling pathway (AID 1224820). Put shortly:
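Quantitative HTS of the LOPAC library used NTP ERR reporter cells treated 18 h at 37 C. Signal is luminescence after One-Glo addition and a 30 min room-temperature incubation.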

A short description of experiment [20]: qHTS assay to identify small molecule antagonists of the estrogen related receptor signaling pathway with the pleiotropic PPARgamma coactivator (PGC) cell viability counter screen (AID 1224822; also: potency is read from the fitted curve at half-maximal effect). Put shortly: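 PGC/ERR cells were plated at 2,000 per well and allowed 6 h to settle before compound addition. Following 17.5 h at 37 C, CellTiter-Fluor reagent was added and fluorescence was read 30 min later.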

Experiment [21] in a line: qHTS assay to identify small molecule agonists of the estrogen related receptor signaling pathway with the pleiotropic PPARgamma coactivator (PGC) (AID 1224823). Put shortly: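 Cell-based luciferase assay in the NTP-supplied PGC/ERR line, 2,000 cells/well; 18 h compound exposure at 37 C, luminescence after One-Glo.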
Experiment [22] can be described thus: qHTS assay to identify small molecule antagonists of the estrogen related receptor (ERR) signaling pathway (AID 1224819;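 also: luminescence from an ERR-driven luciferase reporter measured with One-Glo reagent; series mostly up to about 46 µM; nearly all actives have a fitted effect of over 50% in size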). Put shortly: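 Luminescence readout (One-Glo, 30 min, RT) of ERR cell line after 18 h compound exposure at 37 C; cells seeded 2,000/well, pre-incubated 6 h, compounds pinned from DMSO stocks.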
Experiment [23] relates to estrogen-related receptor alpha (ERRalpha) with PGC-1alpha coactivator, human. The experiment in a line: qHTS assay to identify small molecule antagonists of the estrogen related receptor signaling pathway with the pleiotropic PPARgamma coactivator (PGC) (AID 1224821; calls by dose curve;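 also: series mostly up to about 46 µM; lower luminescence signal means antagonism of PGC/ERR signalling; nearly all actives have a fitted effect of over 50% in size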). Put shortly:
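Quantitative HTS for antagonism: PGC/ERR cells received compounds after 6 h attachment and were incubated 18 h at 37 C, with luminescence (One-Glo) as the endpoint.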

Chain of Aromatase (Homo sapiens) (P11511 whole entry, looked up): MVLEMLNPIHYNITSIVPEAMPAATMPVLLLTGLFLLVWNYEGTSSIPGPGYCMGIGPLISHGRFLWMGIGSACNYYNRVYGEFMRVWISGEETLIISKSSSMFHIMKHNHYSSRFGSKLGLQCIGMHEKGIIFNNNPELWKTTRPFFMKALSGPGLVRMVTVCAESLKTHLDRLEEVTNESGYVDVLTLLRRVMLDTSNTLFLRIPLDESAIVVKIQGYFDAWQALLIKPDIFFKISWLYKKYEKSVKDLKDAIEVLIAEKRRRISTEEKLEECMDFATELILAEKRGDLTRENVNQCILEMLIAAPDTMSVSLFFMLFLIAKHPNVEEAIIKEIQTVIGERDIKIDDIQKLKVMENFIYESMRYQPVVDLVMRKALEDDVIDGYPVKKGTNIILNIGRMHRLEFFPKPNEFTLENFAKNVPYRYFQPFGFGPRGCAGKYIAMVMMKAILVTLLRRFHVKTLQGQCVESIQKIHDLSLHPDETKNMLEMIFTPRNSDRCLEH
Chain of Luciferin 4-monooxygenase (Photinus pyralis) (P08659 whole entry, looked up): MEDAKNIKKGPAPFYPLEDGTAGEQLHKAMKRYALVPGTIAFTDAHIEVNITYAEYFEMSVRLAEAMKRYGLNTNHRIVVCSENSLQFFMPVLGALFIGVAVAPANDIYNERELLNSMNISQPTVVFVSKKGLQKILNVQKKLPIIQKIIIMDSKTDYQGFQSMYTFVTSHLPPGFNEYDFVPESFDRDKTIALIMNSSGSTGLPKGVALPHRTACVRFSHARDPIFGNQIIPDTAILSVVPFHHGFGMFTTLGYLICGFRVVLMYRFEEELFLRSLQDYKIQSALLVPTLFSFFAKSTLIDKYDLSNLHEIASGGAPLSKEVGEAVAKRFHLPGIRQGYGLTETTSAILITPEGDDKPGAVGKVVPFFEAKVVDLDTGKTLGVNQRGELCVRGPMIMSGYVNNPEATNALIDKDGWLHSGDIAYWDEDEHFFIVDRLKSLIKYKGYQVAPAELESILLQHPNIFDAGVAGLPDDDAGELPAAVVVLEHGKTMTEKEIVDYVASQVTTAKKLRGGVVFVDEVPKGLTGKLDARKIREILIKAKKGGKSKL

For `Oc1c(Cl)cc(Cl)cc1Cl`, the outcome in [1], in [6], in experiment [7], in [13] and in experiment [14] was inactive. The Potency entry in experiment [2], in experiment [3], in experiment [4], in experiment [5], in experiment [8] and in [9] was “inactive” throughout. Also, the Potency entry (in experiment [10]; in experiment [11]; in experiment [12]; in the experiment with Aromatase (Homo sapiens); in experiment [15]) was “inactive” throughout.

For the compound `Cc1ccc2ccccc2c1C`, the outcome in experiment [1], in experiment [16], in experiment [6], in experiment [13] and in [14] was inactive. Also, the Potency entry in experiment [2], in [17], in [4], in experiment [5], in [8] and in experiment [9] was “inactive” throughout. For the same compound, the Potency result in experiment [10], in experiment [18] and in experiment [15] was “inactive” throughout.

On to `O=[N+]([O-])/C=C/c1ccc2c(c1)OCO2`, for which the Potency result in experiment [19] and in experiment [21] was “inactive” throughout. For the same compound, in experiment [20], the Potency was 22 µM (active).

Turning to `CN1CCC[C@@H]1Cc1c[nH]c2ccc(Nc3ncccc3[N+](=O)[O-])cc12`, the Potency result in experiment [22], in experiment [19], in [23] and in [21] was “inactive” in each case.
